{"source": "PubChem BioAssay (NCATS)", "key": {"JEG-3": {"tested_on": "JEG-3", "test": "Primary qHTS to identify gynecologic anti-cancer compounds using libraries of approved drugs and bioactive compounds (AID 1345084); further: nearly all actives have a fitted effect of over 55% in size; further: potency means the concentration at half of the fitted maximal effect", "conditions": "Gynecologic cancer cell panel viability, ATPlite luminescence, 48 h; series mostly up to 57.5 µM", "outline": "(§1)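 In this quantitative HTS, cell killing is estimated from loss of ATP-dependent luciferase light. Cells see five compound concentrations over a 48 h exposure.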"}, "OV90": {"tested_on": "OV90", "test": "Primary qHTS to identify gynecologic anti-cancer compounds using libraries of approved drugs and bioactive compounds (AID 1345084)", "conditions": "Gynecologic cancer cell panel viability, ATPlite luminescence, 48 h; series mostly up to 57.5 µM", "outline": "as §1"}, "PA-1": {"tested_on": "PA-1", "test": "Primary qHTS to identify gynecologic anti-cancer compounds using libraries of approved drugs and bioactive compounds (AID 1345084)", "conditions": "Gynecologic cancer cell panel viability, ATPlite luminescence, 48 h; series mostly up to 57.5 µM", "outline": "as §1"}, "SKOV3": {"tested_on": "SKOV3", "test": "Primary qHTS to identify gynecologic anti-cancer compounds using libraries of approved drugs and bioactive compounds (AID 1345084)", "conditions": "Gynecologic cancer cell panel viability, ATPlite luminescence, 48 h; series mostly up to 57.5 µM", "outline": "as §1"}, "Tov-21-G": {"tested_on": "Tov-21-G", "test": "Primary qHTS to identify gynecologic anti-cancer compounds using libraries of approved drugs and bioactive compounds (AID 1345084)", "conditions": "Gynecologic cancer cell panel viability, ATPlite luminescence, 48 h; series mostly up to 57.5 µM", "outline": "as §1"}, "Tov112D": {"tested_on": "Tov112D", "test": "Primary qHTS to identify gynecologic anti-cancer compounds using libraries of approved drugs and bioactive compounds (AID 1345084)", "conditions": "Gynecologic cancer cell panel viability, ATPlite luminescence, 48 h; series mostly up to 57.5 µM", "outline": "as §1"}, "[1]": {"test": "Drug repurposing screens with cells derived from glioblastoma tumor samples (AID 1345199)", "conditions": "GBM patient neurospheres viability, ATP luminescence, 48 h", "outline": "(§2)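 Primary testing used CD133+ neurospheres from four GBM patients, seven concentrations, 48 h exposure and ATP-based viability; confirmation added three slower-growing patient lines.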"}, "astro": {"tested_on": "astro", "test": "Drug repurposing screens with cells derived from glioblastoma tumor samples (AID 1345199)", "conditions": "viability, ATP luminescence, 48 h; series mostly up to 45.9 µM", "outline": "as §2"}, "[2]": {"target": "Nuclear receptor subfamily 1 group I member 2 (Rattus norvegicus) (UniProt Q9R1A7)", "sequence (Q9R1A7 whole entry, looked up)": "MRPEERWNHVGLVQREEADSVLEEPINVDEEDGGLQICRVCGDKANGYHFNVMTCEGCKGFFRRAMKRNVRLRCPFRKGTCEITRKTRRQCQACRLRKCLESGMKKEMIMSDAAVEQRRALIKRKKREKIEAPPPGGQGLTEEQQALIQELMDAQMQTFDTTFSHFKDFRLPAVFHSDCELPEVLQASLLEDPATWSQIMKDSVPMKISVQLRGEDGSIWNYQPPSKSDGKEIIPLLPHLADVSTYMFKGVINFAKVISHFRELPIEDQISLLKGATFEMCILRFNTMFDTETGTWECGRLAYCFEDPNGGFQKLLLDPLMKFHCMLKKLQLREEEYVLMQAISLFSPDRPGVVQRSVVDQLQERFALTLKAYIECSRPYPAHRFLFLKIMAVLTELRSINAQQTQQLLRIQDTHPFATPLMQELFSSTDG", "test": "qHTS assay for small molecule activators of the rat pregnane X receptor (rPXR) signaling pathway (AID 651751; call rule not given here)", "conditions": "rPXR reporter cells, luciferase (One-Glo), 24 h"}, "[3]": {"test": "qHTS assay to identify inhibitors of the type 1 interferon - major histocompatibility complex class I in skeletal muscle: Counter screen cell viability and HiBit confirmation (AID 1347412)", "conditions": "iHSKM muscle cells + IFN-b, HiBiT or CellTiter-Glo, 24 h; Viability; at 45.9 µM (top of the series)", "outline": "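Luminescence read-out: Nano-Glo HiBiT lytic signal from C-terminally HiBiT-tagged HLA-B in CRISPR-edited human myoblasts, plus CellTiter Glo ATP as viability counter screen. IFN-beta 4.0 ng/ml; 24 hrs treatment at 37 C, 5% CO2.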"}, "[4]": {"conditions": "at 45.9 µM (top of the series), tumour line B"}, "[5]": {"conditions": "at 45.9 µM (top of the series), tumour line D"}, "[6]": {"conditions": "at 46.1 µM (top of the series), tumour line C"}}, "note": "Where “and” joins values, the source holds several entries; their conditions need not be identical. Equal values may be shown once. Results filed as inconclusive are left out. Where a call stands in place of a potency, no number is given. A structure can be active in one record and inactive in another. Calls of active or inactive are those of the source. Unless noted, the call rests on the fitted dose curve; in most records, active means well fitted curve in the direction sought with a large enough effect; inconclusive means small, poorly fitted or top-dose-only effect, or another doubt; inactive means no such curve, though single readings can be large; an effect the other way counts as inactive or inconclusive. Wherever activity change, negative = inhibition is given: nearly all actives have a fitted effect of over 60% in size. Wherever activity, negative = cell killing is given: nearly all actives have a fitted effect of over 40% in size. Wherever potency is given: potency means the concentration at half of the fitted maximal effect.", "data": [{"smiles": "CCN[C@H]1C[C@H](C)S(=O)(=O)c2sc(S(N)(=O)=O)cc21", "values": [{"measurement": "Potency", "setting": "JEG-3", "result": "inactive"}, {"measurement": "Potency", "setting": "OV90", "result": "inactive"}, {"measurement": "Potency", "setting": "PA-1", "result": "inactive"}, {"measurement": "Potency", "setting": "SKOV3", "result": "inactive"}, {"measurement": "Potency", "setting": "Tov-21-G", "result": "inactive"}, {"measurement": "Potency", "setting": "Tov112D", "result": "inactive"}, {"measurement": "activity, negative = cell killing", "setting": "[1]; [4]", "result": "-1.09% (inactive)"}, {"measurement": "activity, negative = cell killing", "setting": "[1]; [5]", "result": "3.44% (inactive)"}, {"measurement": "activity, negative = cell killing", "setting": "[1]; [6]", "result": "-27% (inactive)"}, {"measurement": "Potency", "setting": "astro", "result": "inactive"}]}, {"smiles": "C[C@]12C=CC(=O)C=C1CC[C@@H]1[C@@H]2C(=O)C[C@@]2(C)[C@H]1CC[C@]2(O)C(=O)CO", "values": [{"measurement": "Potency", "setting": "JEG-3", "result": "inactive"}, {"measurement": "Potency", "setting": "OV90", "result": "inactive"}, {"measurement": "Potency", "setting": "PA-1", "result": "inactive"}, {"measurement": "Potency", "setting": "SKOV3", "result": "inactive"}, {"measurement": "Potency", "setting": "Tov-21-G", "result": "inactive"}, {"measurement": "Potency", "setting": "Tov112D", "result": "inactive"}, {"measurement": "activity, negative = cell killing", "setting": "[1]; [4]", "result": "-6.23% (inactive)"}, {"measurement": "activity, negative = cell killing", "setting": "[1]; [5]", "result": "5.45% (inactive)"}, {"measurement": "activity, negative = cell killing", "setting": "[1]; [6]", "result": "-7.06% (inactive)"}, {"measurement": "Potency", "setting": "astro", "result": "inactive"}]}, {"smiles": "NNC(=O)c1ccncc1", "values": [{"measurement": "Potency", "setting": "JEG-3", "result": "inactive"}, {"measurement": "Potency", "setting": "OV90", "result": "inactive"}, {"measurement": "Potency", "setting": "PA-1", "result": "inactive"}, {"measurement": "Potency", "setting": "SKOV3", "result": "inactive"}, {"measurement": "Potency", "setting": "Tov-21-G", "result": "inactive"}, {"measurement": "Potency", "setting": "Tov112D", "result": "inactive"}, {"measurement": "activity, negative = cell killing", "setting": "[1]; [4]", "result": "-4.35% (inactive)"}, {"measurement": "activity, negative = cell killing", "setting": "[1]; [5]", "result": "-4.61% (inactive)"}, {"measurement": "activity, negative = cell killing", "setting": "[1]; [6]", "result": "-1.87% (inactive)"}, {"measurement": "Potency", "setting": "astro", "result": "inactive"}, {"measurement": "max response", "setting": "[2]", "result": "6.47% (inactive)"}]}, {"smiles": "CC[C@H](C)C(=O)O[C@H]1C[C@@H](C)C=C2C=C[C@H](C)[C@H](CC[C@@H]3C[C@@H](O)CC(=O)O3)[C@H]21", "values": [{"measurement": "Potency", "setting": "JEG-3", "result": "inactive"}, {"measurement": "Potency", "setting": "OV90", "result": "inactive"}, {"measurement": "Potency", "setting": "PA-1", "result": "inactive"}, {"measurement": "Potency", "setting": "SKOV3", "result": "inactive"}, {"measurement": "Potency", "setting": "Tov-21-G", "result": "inactive"}, {"measurement": "Potency", "setting": "Tov112D", "result": "inactive"}, {"measurement": "Potency", "setting": "astro", "result": "0.447 µM (active)"}]}, {"smiles": "CC(C)(C#N)c1cc(Cn2cncn2)cc(C(C)(C)C#N)c1", "values": [{"measurement": "Potency", "setting": "JEG-3", "result": "inactive"}, {"measurement": "Potency", "setting": "OV90", "result": "inactive"}, {"measurement": "Potency", "setting": "PA-1", "result": "inactive"}, {"measurement": "Potency", "setting": "SKOV3", "result": "inactive"}, {"measurement": "Potency", "setting": "Tov-21-G", "result": "inactive"}, {"measurement": "activity, negative = cell killing", "setting": "[1]; [4]", "result": "-13.4% (inactive)"}, {"measurement": "activity, negative = cell killing", "setting": "[1]; [5]", "result": "-8.79% (inactive)"}, {"measurement": "activity, negative = cell killing", "setting": "[1]; [6]", "result": "-3.92% (inactive)"}, {"measurement": "Potency", "setting": "astro", "result": "inactive"}]}, {"smiles": "Nc1nc(=S)c2[nH]cnc2[nH]1", "values": [{"measurement": "Potency", "setting": "JEG-3", "result": "3.16 µM (active)"}, {"measurement": "Potency", "setting": "OV90", "result": "8.91 µM (active)"}, {"measurement": "Potency", "setting": "PA-1", "result": "3.55 µM (active)"}, {"measurement": "Potency", "setting": "Tov-21-G", "result": "3.55 µM (active)"}, {"measurement": "Potency", "setting": "Tov112D", "result": "1.41 µM (active)"}]}, {"smiles": "CCOC(=O)[C@H](CCc1ccccc1)N[C@H]1CCc2ccccc2N(CC(=O)O)C1=O", "values": [{"measurement": "Potency", "setting": "JEG-3", "result": "inactive"}, {"measurement": "Potency", "setting": "OV90", "result": "inactive"}, {"measurement": "Potency", "setting": "PA-1", "result": "inactive"}, {"measurement": "Potency", "setting": "Tov-21-G", "result": "inactive"}, {"measurement": "Potency", "setting": "Tov112D", "result": "inactive"}]}, {"smiles": "NC(=O)N1c2ccccc2CC(=O)c2ccccc21", "values": [{"measurement": "Potency", "setting": "JEG-3", "result": "inactive"}, {"measurement": "Potency", "setting": "OV90", "result": "inactive"}, {"measurement": "Potency", "setting": "PA-1", "result": "inactive"}, {"measurement": "Potency", "setting": "SKOV3", "result": "inactive"}, {"measurement": "Potency", "setting": "Tov-21-G", "result": "inactive"}, {"measurement": "Potency", "setting": "Tov112D", "result": "inactive"}, {"measurement": "activity, negative = cell killing", "setting": "[1]; [4]", "result": "-29.6% (inactive)"}, {"measurement": "activity, negative = cell killing", "setting": "[1]; [5]", "result": "-1.67% (inactive)"}, {"measurement": "activity, negative = cell killing", "setting": "[1]; [6]", "result": "-9.41% (inactive)"}, {"measurement": "Potency", "setting": "astro", "result": "inactive"}]}, {"smiles": "COc1cc2c(Nc3ccc(Br)cc3F)ncnc2cc1OCC1CCN(C)CC1", "values": [{"measurement": "Potency", "setting": "JEG-3", "result": "inactive and 28.2 µM (active)"}, {"measurement": "Potency", "setting": "OV90", "result": "inactive"}, {"measurement": "Potency", "setting": "PA-1", "result": "inactive"}, {"measurement": "Potency", "setting": "SKOV3", "result": "inactive and 12.6 µM (active)"}, {"measurement": "Potency", "setting": "Tov-21-G", "result": "inactive"}, {"measurement": "Potency", "setting": "Tov112D", "result": "inactive and 31.6 µM (active)"}, {"measurement": "Potency", "setting": "astro", "result": "14.1 µM (active)"}]}, {"smiles": "CNC(=O)c1cc(Oc2ccc(NC(=O)Nc3ccc(Cl)c(C(F)(F)F)c3)cc2)ccn1", "values": [{"measurement": "Potency", "setting": "JEG-3", "result": "inactive"}, {"measurement": "Potency", "setting": "OV90", "result": "inactive"}, {"measurement": "Potency", "setting": "PA-1", "result": "inactive"}, {"measurement": "Potency", "setting": "Tov-21-G", "result": "inactive"}, {"measurement": "Potency", "setting": "Tov112D", "result": "inactive"}, {"measurement": "activity change, negative = inhibition", "setting": "[3]", "result": "-24% (inactive)"}]}]}
